Inconclusive results are not listed. Unmarked numbers belong to inactive results. Active and inactive are the calls of the source. Calls follow the shape of the dose curve; as a rule, active = well fitted cell-killing curve with a large enough effect; inconclusive = small, poorly fitted or top-dose-only effect, or effect the other way; inactive = no such curve, though single readings can be large or run the other way.
The molecules below were run on HeLa (assay: Confirmatory qHTS for gynecologic anti-cancer compounds from libraries of approved drugs and bioactive compounds). Conditions: gynecologic cancer cell panel viability, ATPlite luminescence, 48 h; series mostly up to 57.6 µM; activity change, negative = viability loss: at the top concentration.
Summary of the method: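 Cells (1,000/well) were plated, left 16 h at 37 C/5% CO2, then given compound at 11 concentrations (1:3) from 57.5 uM to 0.977 nM for 48 h. ATPlite luminescence after 15 min at room temperature gave IC50 values.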
`O=C(CCCCCCNC(=O)c1cnc(N(c2ccccc2)c2ccccc2)nc1)NO` was tested, and the Potency was 7.69 µM (active). With `CC(Oc1ccc2[nH]nc(/C=C/c3cnn(CCO)c3)c2c1)c1c(Cl)cncc1Cl` (stereo not drawn) the Potency was 0.172 µM (active). For `CC1(C)[C@@H](O)CC[C@]2(C)[C@H]3C(=O)C=C4[C@@H]5C[C@@](C)(C(=O)O)CC[C@]5(C)CC[C@@]4(C)[C@]3(C)CC[C@@H]12`, the “activity change, negative = viability loss” value was 44.9%. `COc1cccc2c1C(=O)c1c(O)c3c(c(O)c1C2=O)C[C@@](O)(C(=O)CO)C[C@@H]3O[C@H]1C[C@H](N)[C@H](O[C@@H]2CCCCO2)[C@H](C)O1` was tested, and the Potency was 12.2 µM (active). For `CCN(CC)CCNC(=O)c1c(C)[nH]c(/C=C2\C(=O)Nc3ccc(F)cc32)c1C`, the Potency was 12.6 µM (active). In the case of `CC(Oc1cc(-n2cnc3ccc(CN4CCN(C)CC4)cc32)sc1C(N)=O)c1ccccc1C(F)(F)F` (stereo not drawn), the Potency is reported as 2.43 µM (active). For `CN1C(=O)C(Cc2c[nH]c3ccccc23)NC1=S` (stereo not drawn), the “activity change, negative = viability loss” value was -2.78% [at 19.5 µM]. With `CC[C@]1(O)C[C@@H]2CN(CCc3c([nH]c4ccccc34)[C@@](C(=O)OC)(c3cc4c(cc3OC)N(C)[C@H]3[C@@](O)(C(=O)OC)[C@H](OC(C)=O)[C@]5(CC)C=CCN6CC[C@]43[C@@H]65)C2)C1` the Potency was 0.122 µM (active). In the case of `Cc1nc(N)nc(N)c1-c1ccc(Cl)c(Cl)c1`, the Potency is reported as 3.06 µM (active). With `Nc1cccc(-c2cc3c(Oc4cccc(O)c4)ncnc3[nH]2)c1` the Potency was 9.68 µM (active). `CC(C)n1nc(-c2cc3cc(O)ccc3[nH]2)c2c(N)ncnc21` was tested, and the Potency was 5.44 µM (active). In the case of `CCc1cccc(CC)c1NC(=O)N1Cc2[nH]nc(NC(=O)c3ccc(N4CCN(C)CC4)cc3)c2C1`, the Potency is reported as 1.53 µM (active). For `COc1ccc(OC)c(-c2nnc3ccc(-c4ccc(OC)c(O[C@@H]5CCOC5)c4)nn23)c1`, the Potency was 5.44 µM (active). In the case of `Oc1cn2c(n1)Nc1ccc(Cl)c(Cl)c1C2`, the Potency is reported as 0.0106 µM (active). In the case of `Cc1nc(NC(=O)N2CCCC2C(N)=O)sc1-c1ccnc(C(C)(C)C(F)(F)F)c1` (stereo not drawn), the Potency is reported as 19.3 µM (active). For `OCCNC1CCCc2c1[nH]c1ccc(-c3ccccc3)cc21` (stereo not drawn), the Potency was 1.93 µM (active). For `O=C(Nc1cn[nH]c1-c1nc2ccc(CN3CCOCC3)cc2[nH]1)NC1CC1`, the Potency was 0.0432 µM (active). For `CC(=O)Nc1cccc(-n2c(=O)n(C3CC3)c(=O)c3c(Nc4ccc(I)cc4F)n(C)c(=O)c(C)c32)c1`, the “activity change, negative = viability loss” value was -19.4%. `COc1cc2nccc(Oc3ccc(NC(=O)Nc4cc(C)on4)c(Cl)c3)c2cc1OC` was tested, and the Potency was 15.3 µM (active). For `COc1cc2c(NC3CCN(C(C)C)CC3)nc(C3CCCCC3)nc2cc1OCCCN1CCCC1`, the Potency was 15.3 µM (active). `CNc1nc(Nc2ccc(C(=O)N3CCOCC3)cc2OC)ncc1Cl` was tested, and the Potency was 6.85 µM (active). For `Cc1nc(N)sc1-c1ccnc(Nc2ccc(N3CCOCC3)cc2)n1`, the Potency was 2.17 µM (active). With `Cc1cc(Nc2nc(N[C@@H](C)c3ccc(F)cc3)c(C#N)cc2F)n[nH]1` the Potency was 1.09 µM (active). `CCC1=CC2CN(C1)Cc1c([nH]c3ccccc13)[C@@](C(=O)OC)(c1cc3c(cc1OC)N(C)[C@H]1[C@@](O)(C(=O)OC)[C@H](OC(C)=O)[C@]4(CC)C=CCN5CC[C@]31[C@@H]54)C2` (stereo partly drawn) was tested, and the Potency was 0.0943 µM (active). For `Cc1ccc(C(=O)N(CCCN)C(c2nc3cc(Cl)ccc3c(=O)n2Cc2ccccc2)C(C)C)cc1` (stereo not drawn), the Potency was 0.0172 µM (active). For `NCCOc1cc(C(=O)Nc2cc(OCCN)c3ccccc3n2)nc(C(=O)Nc2cc(OCCN)c3ccccc3n2)c1`, the Potency was 19.3 µM (active). `C[C@]12CCC(=O)C=C1[C@@H]1C[C@@H]1[C@H]1[C@@H]3[C@@H]4C[C@@H]4[C@@]4(CCC(=O)O4)[C@@]3(C)CC[C@@H]12` was tested, and the Potency was 4.85 µM (active). For `CNc1nccc(-c2cccnc2Oc2cc(C(=O)Nc3cccc(C(F)(F)F)c3)ccc2C)n1`, the Potency was 15.3 µM (active). In the case of `CS(=O)(=O)c1ccc(C(=O)Nc2ccc(Cl)c(-c3ccccn3)c2)c(Cl)c1`, the “activity change, negative = viability loss” value is reported as 17.4%. With `CC[C@H](CC#N)OC(=O)N[C@@H](C)c1cccc(NC(=O)Nc2ccc(-c3cnco3)c(OC)c2)c1` the Potency was 8.63 µM (active). With `NC1(c2ccc(-c3nc4ccn5c(=O)[nH]nc5c4cc3-c3ccccc3)cc2)CCC1` the “activity change, negative = viability loss” value was 5.7%. With `CN[C@@H](C)C(=O)N[C@H]1CN(C(=O)CC(C)C)CC[C@H]2CC[C@@H](C(=O)NC(c3ccccc3)c3ccccc3)N2C1=O` the “activity change, negative = viability loss” value was -6.64%. In the case of `O=C(O)C1(Cc2cccc(Nc3nccs3)n2)CCC(Oc2cccc(Cl)c2F)CC1` (stereo not drawn), the Potency is reported as 1.22 µM (active).

— PubChem BioAssay AID1345085 (National Center for Advancing Translational Sciences (NCATS), 2018)
% is scaled to controls: 0 for no effect and ±100 for the full control effect; potency is read from the fitted curve at half-maximal effect.
Also: nearly all actives have a fitted effect of over 55% in size.
